Values joined by “and” are separate entries in the source; they are usually repeats but may differ in a detail not shown here. Identical values can stand only once. Records with an inconclusive call do not appear. Where a structure was tested more than once in an assay, its records may differ in their call. Active and inactive are the calls of the source. How the source made its calls, unless noted: active means hit-call score of the fitted dose curve at least 0.9, where 1 is the maximum; inactive means score below 0.9.

The record followed here is PubChem BioAssay (EPA / NIEHS).

Experiment [1] can be described thus: CCTE_Mundy_HCI_hNP1_Pro_ResponderAvgInten: CCTE's Proliferation Assay in human neuroprogenitor cells, Mundy Lab (AID 2284224; active means hit-call score of the fitted dose curve at least 0.9, where 1 is the maximum). The essentials: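 Proliferation was scored as BrdU labelling intensity in human neural progenitors derived from WA09 embryonic cells, measured 26.25 hours after chemical dosing. Activity was fitted relative to DMSO.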
Experiment [2] can be described thus: BSK_BT_PBMCCytotoxicity: PBMC Cytotoxicity Assessment in the BioMAP Diversity Plus: BT Assay (AID 2284225).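 Further: PBMC viability measured by Alamar Blue dye reduction fluorescence.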 As to conditions: primary human B cells with PBMC. An outline of the steps:
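Primary human co-culture of B cells and PBMC, pre-dosed 1 h then activated with SEB and TSST-1. Cytotoxicity is taken from Alamar Blue dye reduction, added for 6 h at the end of a 90 h incubation.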

Read-out in experiment [3]: Secreted IgG (sIgG), gene 3500
The experiment is described as follows: BSK_BT_sIgG: BioMAP Diversity Plus: BT Assay for Secreted IgG (sIgG) Biomarker Activity (AID 2284226). As to conditions: primary human B cells with PBMC. The essentials:
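Human B cell/PBMC co-culture; compound exposure 24 h; sIgG by ELISA; gain-of-signal fit vs DMSO baseline.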

The nature of experiment [4]: BSK_BT_Bcell_Proliferation: Viability Assessment in the BioMAP Diversity Plus: BT Assay for B cell Proliferation (AID 2284227). As to conditions: primary human B cells with PBMC. An outline of the steps:
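Human B cell/PBMC co-culture; test chemical added; 72 h; TCA fix (10%), 0.1% SRB stain, A560 for total protein as a proliferation read-out; positive-direction fit vs DMSO baseline.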

Read-out in experiment [5]: Interleukin 6 (IL6), IL6 (gene 3569)
The experiment is described as follows: BSK_BT_xIL6: BioMAP Diversity Plus: BT Assay for Interleukin 6 (IL6) Biomarker Activity (AID 2284228). The note with it: primary human B cells with PBMC. The essentials: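 Secreted IL-6 in the primary human B cell plus PBMC system, measured by Luminex at 24 h post-chemical, DMSO as baseline. Alamar Blue viability: 75,000 cells/well, chemical 1 h before SEB/TSST-1 (20 ng/mL each), 90 h, then 6 h dye.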

Read-out in experiment [6]: Interleukin 17A (IL17A), IL17A (gene 3605)
The experiment is described as follows: BSK_BT_xIL17A: BioMAP Diversity Plus: BT Assay for Interleukin 17A (IL17A) Biomarker Activity (AID 2284229). As to conditions: primary human B cells with PBMC. The essentials:
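Luminex xMAP quantification of secreted IL-17A after 24 h chemical exposure of a primary human B cell/PBMC co-culture. Signal increases fitted relative to DMSO negative control.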

Read-out in experiment [7]: Tumor necrosis factor (Homo sapiens) (UniProt P01375)
The experiment is described as follows: BSK_BT_xTNFa: BioMAP Diversity Plus: BT Assay for Tumor necrosis factor alpha (TNF-alpha) Biomarker Activity (AID 2284230). As to conditions: primary human B cells with PBMC. The essentials: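 Read-out: Luminex xMAP quantitation of secreted TNF-alpha from a B cell/PBMC co-culture 24 h after compound addition. Signal analysed relative to DMSO vehicle, positive fitting direction.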

Read-out in experiment [8]: Vascular cell adhesion molecule 1 (VCAM1), VCAM1 (gene 7412)
The experiment is described as follows: BSK_MyoF_VCAM1: BioMAP Diversity Plus: MyoF Assay for Vascular cell adhesion molecule 1 (VCAM1) Biomarker Activity (AID 2284231). As to conditions: primary human lung fibroblasts. An outline of the steps:
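ELISA readout of VCAM-1 on human lung fibroblast cultures 24 hours after dosing, analyzed for signal gain relative to DMSO. Overt cytotoxicity was checked by sulforhodamine B total-protein staining in parallel cultures.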

Chain of Tumor necrosis factor (Homo sapiens) (P01375 whole entry, looked up): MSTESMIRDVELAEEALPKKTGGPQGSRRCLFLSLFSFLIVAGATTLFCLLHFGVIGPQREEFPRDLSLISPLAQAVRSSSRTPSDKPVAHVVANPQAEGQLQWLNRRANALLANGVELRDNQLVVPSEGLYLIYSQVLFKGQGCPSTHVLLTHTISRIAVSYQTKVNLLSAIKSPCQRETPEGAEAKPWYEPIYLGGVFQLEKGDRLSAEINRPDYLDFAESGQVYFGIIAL

In the case of `C=C(C)C(=O)OCC(F)(F)C(F)(F)C(F)(F)F`, the outcome in experiment [1], in experiment [2], in experiment [3], in experiment [4], in experiment [5] and in experiment [6] was inactive. The result in experiment [7] and in experiment [8] was inactive. In addition, in experiment [4], the half-maximal activity concentration (AC50) was 2.27 µM (active).
For `C=CC/C=C/C/C=C/C/C=C/C`, the outcome in experiment [2], in experiment [3], in experiment [4], in experiment [5], in experiment [6] and in experiment [7] was inactive. The outcome in experiment [8] was inactive.
As for `O=C(O)C(F)(F)C(F)(F)F`, the outcome in experiment [2], in experiment [3], in experiment [4], in experiment [5], in experiment [6] and in experiment [7] was inactive. Further, the outcome in experiment [8] was inactive.
`OCC(F)(F)C(F)(F)C(F)(F)C(F)(F)C(F)(F)C(F)F`: the outcome in experiment [2], in experiment [3], in experiment [4], in experiment [5], in experiment [6] and in experiment [7] was inactive. Moreover, the result in experiment [8] was inactive.
On to `CCO[Si](CCC(F)(F)C(F)(F)C(F)(F)C(F)(F)C(F)(F)C(F)(F)F)(OCC)OCC`, for which the outcome in experiment [2], in experiment [3], in experiment [4], in experiment [5], in experiment [6] and in experiment [7] was inactive. The outcome in experiment [8] was inactive.
On to `O=C(O)C(F)(F)C(F)(F)OC(F)(F)F`, for which the result in experiment [1], in experiment [2], in experiment [3], in experiment [4], in experiment [5] and in experiment [6] was inactive. Further, the outcome in experiment [7] and in experiment [8] was inactive.
`CCCCCCCCC(F)(F)C(F)(F)C(F)(F)C(F)(F)C(F)(F)C(F)(F)F`: the outcome in experiment [2], in experiment [3], in experiment [4], in experiment [5], in experiment [6] and in experiment [7] was inactive. Also, in experiment [8], the outcome was inactive.
Turning to `O=C(O)C(F)(F)C(F)(F)C(F)(F)C(F)(F)C(F)(F)C(F)(F)C(F)(F)C(F)(F)C(F)(F)C(F)(F)C(F)(F)C(F)(F)C(F)(F)F`, the result in experiment [2], in experiment [3], in experiment [4], in experiment [5], in experiment [6] and in experiment [7] was inactive. Further, in experiment [8], the result was inactive.
For `CC(C)(C)C(=O)CC(=O)C(F)(F)C(F)(F)C(F)(F)F`, the compound was called inactive in experiment [1], in experiment [2], in experiment [3], in experiment [4], in experiment [5] and in experiment [6]. Also, the result in experiment [7] and in experiment [8] was inactive.
As to `O=P(O)(O)OCCC(F)(F)C(F)(F)C(F)(F)C(F)(F)C(F)(F)C(F)(F)F`, the outcome in experiment [2], in experiment [3], in experiment [4], in experiment [6], in experiment [7] and in experiment [8] was inactive. The AC50 is 21.9 µM (active) and 19.9 µM (active) in experiment [5]; 20.2 µM (active) in experiment [6].
With `C=CC(=O)OCC(F)(F)C(F)(F)C(F)(F)C(F)(F)C(F)(F)C(F)(F)C(F)(F)F`, the AC50 was 14 µM (active) in experiment [2] and 44.7 µM (active) in experiment [7]. Also, the result in experiment [2], in experiment [3], in experiment [4], in experiment [5], in experiment [6] and in experiment [7] was inactive. Moreover, the result in experiment [8] was inactive.
Take `O=C(O)C(F)(F)C(F)(F)C(F)(F)C(F)(F)F`: the outcome in experiment [2], in experiment [3], in experiment [4], in experiment [5], in experiment [6] and in experiment [7] was inactive. The outcome in experiment [8] was inactive.
As to `Nc1ccc([N+](=O)[O-])cc1O`, the result in experiment [2], in experiment [3], in experiment [4], in experiment [5], in experiment [6] and in experiment [7] was inactive. Further, the outcome in experiment [8] was inactive.
For the compound `N=C(N)C(F)(F)C(F)(F)C(F)(F)C(F)(F)C(F)(F)C(F)(F)C(F)(F)F`, the call in experiment [1], in experiment [2], in experiment [3], in experiment [4], in experiment [5] and in experiment [6] was inactive. For the same compound, the result in experiment [7] and in experiment [8] was inactive. In addition, the AC50 in experiment [2] is 44.7 µM (active); in experiment [3], 44.4 µM (active); in experiment [4] it was 45.4 µM (active); in experiment [5] it was 46 µM (active); in experiment [6], 44.2 µM (active); in experiment [7], 45.5 µM (active).
For `CCCCCCC(C)OC(=O)CCCCC(=O)OC(C)CCCCCC` (centres undefined), the result in experiment [2], in experiment [3], in experiment [4], in experiment [5], in experiment [6] and in experiment [7] was inactive. Also, the result in experiment [8] was inactive.
`FC(F)(F)C(F)(F)C(F)(F)C(F)(F)C(F)(F)C(F)(F)C(F)(F)I`: the outcome in experiment [2], in experiment [3], in experiment [4], in experiment [5], in experiment [6] and in experiment [7] was inactive. The AC50 in experiment [8] was 4.15 µM (active) and 4.24 µM (active).
On to `Cc1ccc(S(=O)(=O)OCC(F)(F)C(F)(F)C(F)(F)C(F)(F)C(F)(F)C(F)F)cc1`, for which the outcome in experiment [2], in experiment [3], in experiment [4], in experiment [5], in experiment [6] and in experiment [7] was inactive. Besides, the result in experiment [8] was inactive. Moreover, the AC50 in experiment [3] was 41.7 µM (active).

Usually AC50 stands for the concentration giving half of the maximal activity seen.
